In PubChem BioAssay:
A number with no mark means an inactive call. Inconclusive results are not listed. The source made the active and inactive calls.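 How the source made its calls, unless noted: active means viability increase at or above a cutoff of the median across tested compounds plus 3 SD (cut at about 8.5% in these data, passing the limit was not always enough); inconclusive means some gains above the cutoff, reason not given; inactive means the rest.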

Key:
[1] = S. cerevisiae growth inhibition in permissive medium (OD615), pilot counter-assay for S. cerevisiae lifespan shortening project, permissive growth control (AID 705;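 active means growth inhibition above 25% in both replicates, a cutoff set 3 SD above the mean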); settings: OD615, 24 h, at 10 µM, stronger effect = higher value
[2] = doxorubicin toxicity protection in MRP-1 cells – H69AR cells, CellTiter-Glo, duplicate, MRP-1 activator project, pilot screen (AID 807); settings: H69AR viability with doxorubicin, CellTiter-Glo luminescence; at 10 µM; stronger effect = higher value;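 further: compound pretreatment 18-22 h then 72 h combined with doxorubicin; 0% = doxorubicin alone and 100% = vehicle without doxorubicin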
[3] = viability of HCT116 without oncogenic beta-catenin – human colon tumor cells, pilot screen (AID 823;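 active means cell viability at or below a set limit in both duplicate runs, the limit being the all-compound median minus 4 SD, cut at about 23% in these data, passing the limit was not always enough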;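 further: 0% = wells killed by 20 µM Hyamine and 100% = untreated DMSO cell wells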); settings: HCT116 beta-catenin knockout viability, CellTiter-Glo, 60 h; at 10 µM; stronger effect = lower value
[4] = viability of PTEN-null HCT116 cells – cell-based, HCT116 clonal line, CellTiter-Glo, pilot screen (AID 824;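 active means viability at or below 27.92% in each of two runs, the all-compound median minus 4 SD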;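 further: 0% = 20 µM Hyamine control and 100% = vehicle cell control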); settings: HCT116 PTEN-deleted viability, 60 h, at 10 µM, stronger effect = lower value
[5] = RAM pathway blockade in budding yeast – dse1pr::URA3 reporter, 5-FOA selection, pilot screen (AID 869;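 active means inhibition over a set limit, the all-compound mean plus 3 SD, in both replicate runs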;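 further: 0% = DMSO wells with no growth and 100% = 10 µM 1-NA-PP1 with full growth; RAM network block rescues cells from 5-FOA so hits raise OD615 growth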); settings: S. cerevisiae dse1pr::URA3 5-FOA growth, OD615, 2 d; at 10 µM; stronger effect = higher value; strain carries analog-sensitive mutant Cbk1 kinase
[6] = RAM signaling pathway blockade in yeast – S. cerevisiae, Pdr1DBD-CYC8 efflux-inhibited sensitized strain, primary screen (AID 1298;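 active means RAM network inhibition above 8.4% in each of two replicates, 3 SD over the compound average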;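 further: 0% = DMSO untreated cells without growth and 100% = 10 µM 1-NA-PP1 full growth; higher means more yeast growth rescued from 5-FOA killing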); settings: S. cerevisiae cbk1-as DSE1-URA3 strain, 5-FOA growth OD615, 2 d; at 50 µM; stronger effect = higher value
[7] = S. cerevisiae growth inhibition in restrictive medium, OD615, pilot screen, restrictive growth control, yeast lifespan reduction project (AID 706;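 active means growth inhibition above a set limit, 3 SD over mean compound inhibition, in both replicates, cut at about 43% in these data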;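 further: modified DeaD lifespan yeast strain shifted to restrictive glucose medium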); settings: OD615, 48 h, at 10 µM, stronger effect = higher value

Compound: Cn1c(C(=O)N2CCC(C(=O)N3CCN(Cc4ccc5c(c4)OCO5)CC3)CC2)cc2sccc21
- growth inhibition [1]: -9.98%
- viability increase [2]: -2.38%
- viability [3]: 70.9%
- viability [4]: 71.1%
- inhibition [5]: 1.03%
- RAM network inhibition [6]: 3.95%

Compound: CCN(CC)C1CC(=O)N(c2cccc(C)c2)C1=O (stereo unspecified)
- growth inhibition [1]: 20%
- viability increase [2]: -1.11%
- viability [3]: 105%
- viability [4]: 101%
- inhibition [5]: 2.06%
- RAM network inhibition [6]: -0.69%

Compound: Cn1cccc1Cc1nnc(SCC(=O)NC2CCCC2)n1CCc1ccccc1
- growth inhibition [1]: -1.71%
- viability increase [2]: -0.59%
- viability [3]: 101%
- viability [4]: 96.8%
- inhibition [5]: 1.71%
- RAM network inhibition [6]: 6.53%

Compound: Cc1ccc(S(=O)(=O)Nc2nc(C)cc(NCCN)n2)cc1
- growth inhibition [7]: -2.19%
- viability increase [2]: -0.98%
- viability [3]: 94.3%
- viability [4]: 88.5%
- inhibition [5]: 0.48%
- RAM network inhibition [6]: 2.5%

Compound: S=C(Nc1ccccn1)c1ccccn1
- growth inhibition [1]: 7.06%
- viability increase [2]: -8.21%
- viability [3]: 2.08% (active)
- viability [4]: 0.72% (active)
- inhibition [5]: 1.43%
- RAM network inhibition [6]: 3.64%

Compound: Oc1c(CN2CCc3ccccc3C2)cc(Cl)c2cccnc12
- growth inhibition [1]: 5.68%
- viability increase [2]: -9.01%
- viability [3]: 1.27% (active)
- viability [4]: 0.66% (active)
- inhibition [5]: -1.5%
- RAM network inhibition [6]: -2.41%

Compound: CCc1ccc(Cn2nnc(C(=O)NCc3ccccc3OC)c2N)cc1
- growth inhibition [7]: 5.92%
- viability increase [2]: -2.2%
- viability [3]: 95%
- viability [4]: 92%
- inhibition [5]: 1.81%
- RAM network inhibition [6]: 4.95%

Compound: CCOc1ccc2nc(N3CCC(C(=O)N4CCN(c5ncccn5)CC4)CC3)sc2c1
- growth inhibition [7]: 25.2%
- viability increase [2]: -3.04%
- viability [3]: 82.1%
- viability [4]: 90.9%
- inhibition [5]: 1.76%
- RAM network inhibition [6]: -1.59%

Compound: CCOC(=O)c1ccc(NC(=O)CSc2nc3c(c(=O)n2CC)SC(C)C3)cc1 (stereo unspecified)
- growth inhibition [7]: -18.3%
- viability increase [2]: -3.44%
- viability [3]: 84%
- viability [4]: 80.8%
- inhibition [5]: 0.12%
- RAM network inhibition [6]: 3.13%

Compound: COc1ccccc1C(=O)Nc1cc(-c2nn3c(C)nnc3s2)ccc1C
- growth inhibition [1]: 12.8%
- viability increase [2]: -3.73%
- viability [3]: 114%
- viability [4]: 97.8%
- inhibition [5]: 1.22%
- RAM network inhibition [6]: 4.87%

Compound: CCOc1ccccc1N1CSC2=C(C#N)C(c3c(OC)ccc4ccccc34)CC(=O)N2C1 (stereo unspecified)
- growth inhibition [1]: 4.14%
- viability increase [2]: -6.32%
- viability [3]: 67.3%
- viability [4]: 65.5%
- inhibition [5]: 3.73%
- RAM network inhibition [6]: 3.99%

Compound: O=C(CSc1nnc(-c2ccccn2)n1Cc1ccco1)c1ccccc1
- growth inhibition [1]: 0.135%
- viability increase [2]: -3.34%
- viability [3]: 98.1%
- viability [4]: 95.2%
- inhibition [5]: 0.485%
- RAM network inhibition [6]: 7.41%

Compound: COc1ccc(S(=O)(=O)N2CCN(c3ccc4nnc(-c5ccc(F)cc5)n4n3)CC2)cc1
- growth inhibition [1]: 16.1%
- viability increase [2]: -6.07%
- viability [3]: 46.4%
- viability [4]: 38.6%
- inhibition [5]: 1.78%
- RAM network inhibition [6]: 1.48%

Compound: O=C(CSc1ccc2nnc(-c3ccc(Cl)cc3)n2n1)N1CCCC1
- growth inhibition [1]: -1.01%
- viability increase [2]: -3.12%
- viability [3]: 86.3%
- viability [4]: 93.1%
- inhibition [5]: 1.32%
- RAM network inhibition [6]: 4.24%

Compound: CC(=O)NC1(NC(C)=O)CCN(C)C(c2ccccc2)C1C (stereo unspecified)
- growth inhibition [7]: -6.19%
- viability increase [2]: -2%
- viability [3]: 98.2%
- viability [4]: 100%
- inhibition [5]: 1.46%
- RAM network inhibition [6]: 1.13%

Compound: COC(=O)c1cc(CSc2nc3ccc(C)cc3[nH]2)oc1C
- growth inhibition [7]: 4.74%
- viability increase [2]: -0.15%
- viability [3]: 46.6%
- viability [4]: 63.5%
- inhibition [5]: 0.105%
- RAM network inhibition [6]: 4.81%

Compound: c1ccc(Cc2nnc3sc(-c4ccco4)nn23)cc1
- growth inhibition [7]: 68.7% (active)
- viability increase [2]: -5.05%
- viability [3]: 108%
- viability [4]: 94.7%
- inhibition [5]: 1.98%
- RAM network inhibition [6]: 5.97%

Compound: CC(=O)C(Sc1ccc2nnc(-c3ccc(C)cc3)n2n1)C(C)=O
- growth inhibition [1]: 1.31%
- viability increase [2]: -4.69%
- viability [3]: 101%
- viability [4]: 95.3%
- inhibition [5]: 2.04%
- RAM network inhibition [6]: 6.06%

Compound: O=C(O)C1CC=CCC1C(=O)NCc1cn2ccccc2n1 (stereo unspecified)
- growth inhibition [7]: -15.1%
- viability increase [2]: -2.16%
- viability [3]: 103%
- viability [4]: 96.1%
- inhibition [5]: 2.84%
- RAM network inhibition [6]: 4.32%

Compound: CCC(C)N1CC23C=CC(O2)C(C(=O)OC)C3C1=O (stereo unspecified)
- growth inhibition [1]: 0.035%
- viability increase [2]: 1.12%
- viability [3]: 109%
- viability [4]: 106%
- inhibition [5]: 0.115%
- RAM network inhibition [6]: 1.34%

Compound: CCN1CCN(C(=O)CS(=O)Cc2nc(-c3ccc(OC)cc3)oc2C)CC1 (stereo unspecified)
- growth inhibition [7]: -7.22%
- viability increase [2]: -0.78%
- viability [3]: 104%
- viability [4]: 100%
- inhibition [5]: 0.945%
- RAM network inhibition [6]: 1.04%
